Screening data (PubChem)
Pf Dd2 inh: inhibitors of Plasmodium falciparum Dd2 growth. AID 1347417. hit rate 4.3% among 120,000. P. falciparum Dd2 growth, SYBR Green, 72 h. Potency, µM (doses to about 28.9 µM), inactives show at the highest dose activity, negative = inhibition, hits mostly inhibitors; active = well fitted inhibition curve with a large enough effect;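 note: plate controls were DMSO vehicle for no effect and reference drug for full effect; nearly all actives have a fitted effect of over 65% in size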
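Readout: SYBR Green fluorescence, 485 nm excitation, 535 nm emission, after ~16 h lysis at 37C. Before that, Dd2-infected red cells (2.5% hematocrit) grew 72 h with compound, 29 uM top final concentration.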
An asterisk follows results filed as active; i = inactive; [ ] = remark or other dose. The sample as a whole holds a higher share of hits than the screen did. Potency is the fitted concentration of half-maximal effect.

SMILES | Pf Dd2 inh
CS(=O)(=O)N(C1CC1)C1CCOC2(CCN(C(=O)CCCc3ccccc3)CC2)C1 (stereo not given) | i
CN(C)c1ccc(NC(=O)Cn2nc3n(c2=O)CCCC3)cc1 | -3%
O=C(NCCN1CCCOC1=O)c1ccc2nc(C3CCCCC3)oc2c1 | 1%
O=C(N[C@H](c1ccccn1)C1CC(O)C1)c1cccc(Cn2cccn2)c1 (stereo not given in full) | -9%
Cc1nn2c(c1-c1ccccc1C(C)C)N(Cc1cccc(C(=O)O)c1)CCC2 | 4.5µM*
Cc1cc(C)cc(NC(=O)CCCn2nc(C)c3c(C)n(-c4ccccc4)nc3c2=O)c1 | 25%
Cc1ccc(C)c(CN2CCC(CNC(=O)c3cc4ccc5cccnc5c4[nH]3)CC2)c1 | 2.8µM*
O=C1NCCCCCCN(C(=O)c2ccoc2)[C@H]2C[C@H](c3nc(-c4cccnc4)no3)C[C@@H]12 | i
O=C(Nc1c(C(=O)N2CCN(c3ccccc3F)CC2)oc2ccccc12)c1ccccc1F | -22%
Cc1ccc(C)c(NC(=O)CN2C(=O)COc3ccc(Cl)cc32)c1 | 15%
O=C(CC1=C2CCCCC2N(Cc2ccc(F)cc2)C1=O)NC1CC1 (stereo not given) | -22%
FC1CCN(Cc2cn(Cc3ccccc3)nc2-c2cc3ccccc3o2)CC1 | 7.9µM*
COc1ccc2nc3n(c2c1)[C@@H](CNCc1ccccc1)COC3 | 7.1µM*
COc1ccc(C(=O)N(C)Cc2cccn2C)cc1 | -6%[44.1 µM]
COCCNC(=O)c1ccc(OC2CCN(C(C)CCSC)CC2)c(Cl)c1 (stereo not given) | 11µM*
O=C(NC[C@H]1COCc2nc3cccnc3n21)Nc1ccccc1 | -11%[44.1 µM]
Cc1cc(C(=O)N2CCCC3(CNS(=O)(=O)c4cccnc4O3)C2)no1 (stereo not given) | 13%
Cc1cccc(NC(=O)Cn2cccc2-c2nc(-c3ccc(F)cc3)no2)c1C | -14%
COCc1cc(CN(C)C(=O)CCc2cc3n(n2)CCNC3)[nH]n1 | 5%
Cc1ccc(F)cc1-n1nc(-c2c(C)nc3scc(CC(=O)NCC(C)C)n3c2=O)cc1C | i
c1cnc2nc(-c3ccsc3)[nH]c2c1 | -19%[44.1 µM]
COCc1noc([C@@H]2CN(C(=O)c3cccc(C)c3)C[C@H]2COC)n1 | 39%
CC(=O)Nc1cccc(-c2cnc3n[nH]c(-c4ccc5c(c4)OCO5)c3n2)c1 | 2.5µM*
CCCCNC(=O)Cn1nc2n(c1=O)CCN(Cc1cccc(Cl)c1)C2=O | -21%
CN1CC(=O)N(C2CCNC2)Cc2c(NC3CCOC3)ncnc21 (stereo not given) | 3%
SMILES | Pf Dd2 inh
O=C1N(Cc2ccccc2)C[C@H]2CN(Cc3cccs3)CCN12 | -28%[44.1 µM]
CCOC(=O)C1(Cc2ccccc2C)CCCN(Cc2cn(CC(N)=O)c3ccccc23)C1 (stereo not given) | 14µM*
C=CCCC(CN1CCSCC1)Oc1nc(OC)cc(OC)n1 (stereo not given) | -18%
CC(=O)N1CC2(CCCN(Cc3cccnc3)C2)Cc2ccccc21 (stereo not given) | 2%
CN1c2cc(C(=O)Nc3ccc(F)cc3)ccc2C(=O)N2CCCCCC21 (stereo not given) | i
CCNC(=O)N[C@H]1CC[C@]2(C)CC[C@@H]([C@H](C)C(=O)NCc3ccccc3)[C@H](O)[C@H]2[C@@H]1C | 17%[44.1 µM]
COc1ccc2c(c1)-c1nc(NC(=O)c3cc(Cl)ccc3OC)sc1CC2 | -2%
Cc1c(C(=O)OC2CCC(C)CC2)[nH]c2c1C(=O)CC(c1ccc(F)cc1)C2 (stereo not given) | -17%
COc1ccc(C2=NOC3(CCN(Cc4cccnc4)C3)C2)cc1 (stereo not given) | i
CC(C)c1noc([C@@H]2C[C@H]3C(=O)NCCCCCCN(C(=O)CCC4CCCC4)[C@H]3C2)n1 | -23%
Cc1ccc(C2Cn3nnc(-c4noc(-c5cccc(N(C)C)c5)n4)c3CO2)cc1 (stereo not given) | -9%
Cc1cc(C(=O)N2CCC3(CC2)NCCc2c3[nH]c3ccccc23)nn1C | -1%
O=C(c1cccc(F)c1)N1CCC2(CC1)C(=O)NN=C2c1ccccn1 | -11%
CN1C(=O)C2(CCN(Cc3ccc(F)cc3)C2)c2ccccc21 (stereo not given) | 13µM*
CSc1ccc(CCNC(=O)c2ccc(-n3c(C)cc4c3CCC(C)C4)cc2)cc1 (stereo not given) | 42%[5.79 µM]
Cn1nccc1C(=O)N1CC(c2ncc3c(-c4ccccc4)nccn23)C1 | -16%[44.1 µM]
CC(C)NC(=O)N1CCCC(c2nnc3n2CCNC3)C1 (stereo not given) | 8%
CCCNC(=O)N1CCc2cc(OC)c(OC)cc2C1CNC(=O)c1ccccc1C (stereo not given) | 8.9µM*
COc1ccc(C(=O)Nc2ccc3nc(N4CCC(C)CC4)cc(C)c3c2)cc1 | -12%
